Data: PubChem BioAssay (NCI)
Compounds without any hit were thinned out: in the full panel of roughly 83,000, 20% have a hit.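 Step 1: grow cells in 96-well plates. Step 2: add test compound at a single concentration. Step 3: incubate 48 h. Step 4: record percent growth.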 Activity calls are given as the source filed them. How the source made its calls: active means growth percent below 10; inactive means the rest.

Columns and labels:
Experiment in all cases: NCI-60 one-dose screen, 48 h (100 = growth as untreated, 0 = no growth, -100 = all killed)
Details in all cases: 10 µM
[1] = system: HCT-15 colon
[2] = system: HT29 colon
[3] = system: SNB-75 CNS
[4] = system: SNB-19 CNS
[5] = system: U251 CNS
[6] = system: PC-3 prostate
[7] = system: SK-MEL-5 melanoma
[8] = system: LOX IMVI melanoma
[9] = system: UACC-62 melanoma
[10] = system: SK-MEL-28 melanoma

Measured: growth

COc1nccnc1NS(=O)(=O)c1ccc(NC2=C(Cl)C(=O)c3nc(C)ccc3C2=O)cc1
inactive: [1] 93.7% | [2] 120% | [3] 111% | [4] 97.9% | [5] 96.9% | [6] 80.2% | [7] 100% | [8] 71.7%

Nc1nc(-c2ccccc2)cc(-c2cc3ccccc3nc2Cl)n1
inactive: [1] 55.9% | [2] 102% | [3] 71.4% | [4] 73.4% | [5] 63.4% | [6] 76.9% | [7] 92.9% | [9] 83.3% | [8] 45% | [10] 103%

N[C@@H](CSSC[C@H](N)C(=O)Nc1ccc(OCC2CCCC2)cc1)C(=O)Nc1ccc(OCC2CCCC2)cc1
active: [1] -76.9% | [2] -93.3% | [3] -96.3% | [4] -95.6% | [5] -86.6% | [6] -87.3% | [7] -100% | [8] -96.1%

CCOc1ccc(Nc2nc3ccccc3nc2Nc2ccc(OCC)cc2)cc1
inactive: [1] 26.8% | [2] 27.9% | [3] 90.9% | [4] 39.7% | [5] 32.3% | [6] 19.8% | [7] 81.6% | [8] 83.8% | [10] 99%

CN1C(=O)N(C)C2SC(N/N=C/c3ccc(F)cc3)=NC21 (stereo not given)
inactive: [1] 26.1% | [2] 16.2% | [3] 23.7% | [4] 43.1% | [5] 35.4% | [6] 66.2% | [7] 26.8% | [9] 18.4% | [8] 40% | [10] 63.5%

COc1ccc(C(=O)/C=C/c2ccc(Cl)c(C(F)(F)F)c2)cc1S(N)(=O)=O
active: [1] -99.9% | [2] -76.9% | [3] -33.7% | [4] -100% | [5] -68.7% | [6] -48.2% | [7] -89.4% | [8] -91.4% | [10] -100%

Nc1nc2c(F)c(F)c(F)c(F)c2s1
inactive: [1] 102% | [2] 104% | [3] 83.1% | [4] 99.8% | [5] 96.5% | [6] 104% | [7] 95.7% | [9] 96.6% | [10] 109%

CC(=O)NCC1=C(C)C=C2C(=O)[C@](C)(O)C3(CC3)C(C)=C21
active: [1] -20% | [2] -20.4% | [3] -74.5% | [4] -49.8% | [5] -13.2% | [6] 2.77% | [7] -84.7% | [8] -49.3% | [10] -93.3%

CCCCOc1ccc(Nc2nc3ccccc3nc2Nc2ccc(OCCCC)cc2)cc1
inactive: [1] 64.4% | [2] 73.7% | [3] 89.5% | [4] 84.1% | [5] 67.3% | [6] 59.7% | [7] 96.3% | [9] 90.6% | [8] 102% | [10] 109%

O=C(N=Nc1c(O)[nH]c2ccc(Br)cc12)c1ccc2nc(-c3ccccc3)[nH]c2c1
active: [2] -41.1% | [3] -46.7% | [4] -47.8% | [5] -95.2% | [6] -84.5% | [7] -58.9% | [9] -96% | [10] -98.4%
inactive: [1] 63.2%

NS(=O)(=O)c1ccc(N=Nc2c(O)n(CC(=O)Nc3ccccc3Br)c3ccccc23)cc1
inactive: [1] 38.2% | [3] 77% | [4] 50.1% | [5] 25.1% | [6] 39.7% | [7] 14.7% | [9] 31.2% | [10] 24.9%
active: [2] 9.73%

C=C1CCC2C3(C)COC(c4c(F)cccc4F)OC3CCC2(C)C1C/C=C1/C(=O)OCC1O (stereo not given)
inactive: [3] 23.2%
active: [1] -18.7% | [2] 3.23% | [4] -7.73% | [5] -94.2% | [6] 5.05% | [7] -65.5% | [9] -4.04% | [10] -51.2%

CC(=O)OC[C@@]1(C)C2CC[C@]3(C)C(CC=C4C5CC(C)(C)CC[C@]5(C(=O)Nc5ccccc5)CC[C@]43C)[C@@]2(C)C[C@@H](OC(C)=O)[C@@H]1OC(C)=O (stereo not given in full)
active: [7] 2.74% | [8] 3.23%
inactive: [1] 25.1% | [2] 28.5% | [3] 58.4% | [4] 39.9% | [5] 39.9% | [6] 27.7% | [10] 59.2%

COc1ccc2nc(Cl)c(-c3cc(-c4ccccc4)nc(N)n3)cc2c1
inactive: [6] 33.6% | [7] 66% | [10] 61.4%
active: [1] -64.5% | [2] 7.7% | [3] -1.67% | [4] 7.38% | [5] -62.4% | [8] -86%

O=c1[nH]c2ccc(Cl)cc2cc1CSc1ccc(Nc2nccc(-c3ccc(Cl)cc3)n2)cc1
inactive: [1] 16.3% | [2] 44.9% | [3] 101% | [4] 77.5% | [5] 21% | [6] 34.4% | [7] 97% | [9] 100% | [8] 35.8% | [10] 98.7%

CONC[C@]1(C)C=C2C(=O)[C@](C)(O)C3(CC3)C(C)=C2[C@H]1O
active: [1] -24.4% | [2] -12% | [3] -80.9% | [4] -10.7% | [5] 3.39% | [6] 3.46% | [7] -37.4% | [9] -90% | [8] -67.3% | [10] -73.2%

COc1ccccc1NCc1ccc(CO)n1-c1ccc(C)cc1
inactive: [1] 96.7% | [2] 102% | [3] 80.2% | [4] 94.9% | [5] 96.1% | [6] 80.2% | [7] 100% | [9] 83.8% | [8] 86.5% | [10] 106%

CN1CCc2c(sc3ncnc(N/N=C/c4cn(-c5ccccc5)nc4-c4ccc(Br)cc4)c23)C1
inactive: [1] 27.4% | [2] 16.5% | [3] 88.8% | [4] 62.4% | [5] 44.9% | [6] 20.8% | [7] 50% | [9] 67.3% | [8] 28.4% | [10] 68.9%

O=c1oc2ccc(-c3ccc(F)cc3F)cc2c(=O)n1-c1ccc(F)cc1
inactive: [2] 59.6% | [4] 13.3% | [5] 18%
active: [1] 5.32% | [3] -14% | [6] 0.638% | [7] -77.9% | [8] 1.46% | [10] -0.667%

O=C(NO)c1ccc(-c2nc3ccc4[nH]ncc4c3c3c2CCCC3)cc1
active: [1] -11% | [2] 6.1% | [3] -77.1% | [4] -19.4% | [5] -39.1% | [7] -88.9% | [8] -90.6% | [10] -55%
inactive: [6] 15.8%

CCCCSc1nc(Nc2ccc(/C(C)=N/NC(N)=S)cc2)c(C#N)c(-c2ccc(F)cc2)n1
inactive: [1] 62.7% | [2] 60.3% | [3] 53.5% | [4] 20.7% | [6] 28.6% | [7] 75% | [10] 64%
active: [5] 7.7% | [8] 6.74%

COc1ccc(OC)c(/C=N/NC(=O)c2ccc3nc(-c4ccc(Cl)cc4)[nH]c3c2)c1
inactive: [1] 41.8% | [2] 79.7% | [3] 72.8% | [4] 54.3% | [5] 74.3% | [6] 41.5% | [7] 31.2% | [9] 75.7% | [8] 65.4% | [10] 85.4%

COc1cccc(COc2ccc(/C=C3\Oc4cc(O)ccc4C3=O)cc2)c1
inactive: [1] 42.1% | [2] 81.1% | [4] 36.1% | [5] 50.7% | [6] 67.8% | [7] 24.6% | [9] 82.7% | [10] 71.1%
active: [3] -22.5%

Cn1cc(/C=N/Nc2ccnc3cc(Cl)ccc23)c2ccccc21
active: [1] -92.2% | [2] -40.1% | [3] -85.8% | [4] -79.8% | [5] -49.8% | [6] -51.5% | [7] -98.2% | [8] -83.7% | [10] -89.6%

O=C(CSc1nnc(-c2c[nH]c3ccccc23)n1-c1ccccc1)c1ccc(Cl)cc1
inactive: [1] 73.3% | [2] 42.6% | [3] 54.7% | [4] 40% | [5] 30.1% | [6] 60.4% | [7] 78.2% | [9] 52.8% | [8] 15.9% | [10] 68.3%

O=C(c1ccccc1)n1ccc(-c2cc3cc(Br)ccc3oc2=O)n1
active: [8] 2.5%
inactive: [1] 22.8% | [2] 63.5% | [3] 66.1% | [4] 34.5% | [5] 27.8% | [6] 28.2% | [7] 10.6% | [10] 24.4%

O=C(c1ccc(O)cc1)C1[C@H](c2ccc(Br)cc2)[C@@H](c2ccccc2)NC12C(=O)Nc1ccc(Br)cc12 (stereo not given in full)
inactive: [3] 45.8% | [4] 11.8% | [6] 21.4% | [10] 26.2%
active: [1] -47.3% | [2] -31.5% | [5] -48.7% | [7] -76.7% | [8] -100%

OCCNc1oc(-c2ccccc2)nc1[P+](c1ccccc1)(c1ccccc1)c1ccccc1
inactive: [1] 77.8% | [2] 10.4% | [5] 14.7% | [6] 10.6%
active: [3] -1.51% | [4] 4.29% | [7] -100% | [9] -66.4% | [8] 2.03% | [10] 3.6%
